Source: ChEMBL document CHEMBL4513216, “Probing the Open Global Health Chemical Diversity Library for Multistage-Active Starting Points for Next-Generation Antimalarials” (ACS Infect Dis, 2020)
Hit rate of the full screen: of about 69,000 compounds, about 8,600 (12%) showed an effect of 50% or more. The sample as a whole holds a higher share of strong results than the screen did.

system: Plasmodium berghei; experiment: Screen against P. berghei liver stage (PbLuc), transformed with Luciferase, at 10uM; assay type: functional, HepG2; conditions: tested at 10 uM

Structure (SMILES) | INHIBITION
CCCn1nnc2c(sc3nc(N4CCOCC4)c4c(c32)CCC4)c1=O | 80.6%
Cc1noc(C2CCCN(C(=O)CCCNc3ncccn3)C2)n1 (stereo not drawn) | 8.535%
Cn1nnc2c1CCN(S(C)(=O)=O)C2COCc1ccccc1 (stereo not drawn) | 53%
O=c1c2c[nH]c(N3CCOCC3)nc-2cn1-c1ccc2c(c1)OCO2 | -21.5%
Cc1cc(C(=O)N(C)Cc2ccccc2OCC(C)C)cc(=O)[nH]1 | 58.1%
CC(NC(=O)CCn1c(=O)oc2ccccc21)c1ccccn1 (stereo not drawn) | 8.65%
CCc1cc(NCCNC(C)=O)nc(N2CCCC2)n1 | 48.2%
CN(C)Cc1cn(-c2ccccc2C(=O)NCC2CCCCN2C)cn1 (stereo not drawn) | 29.95%
CC(=O)N1CC[C@H]2OCC[C@@H](C(=O)NCc3ccco3)[C@@H]2C1 | 18.3%
O=c1[nH]nc2c(S(=O)(=O)N3CCN(c4ccc(F)cc4)CC3)cccn12 | 39.5%
CC(=O)Nc1ccccc1Sc1nc(Br)nn1C | 5.58%
COc1ccc(C(C)N(C)Cc2c(C3CC3)[nH]c3ncccc23)cc1 (stereo not drawn) | 44.8%
Cc1cc(C(F)(F)F)n2nc(C3CCCN(S(C)(=O)=O)C3)cc2n1 (stereo not drawn) | 26.475%
CCS(=O)(=O)c1ncc(CN2CCN(C)CC2)n1CCc1ccccc1 | 38.7%
CSc1nccc(N2CCN(C)C3(CCNC(=O)CC3)C2)n1 (stereo not drawn) | -17.7%
CC(C)n1nc2c(cc1=O)CN(Cc1nnc(C3CC3)o1)CC2 | -25.9%
Cc1nc(CSCc2ccc(OCC(F)(F)F)nc2)no1 | 40.7%
CCNc1ncc(C(=O)NCc2csc(-c3cnccn3)n2)cn1 | -10.5%
CCOCCC1(CNC(=O)c2ccncc2Cl)CCC1 | 20.4%
Cc1nccc(N2CCCC(c3nnc(Cn4ccnc4C)n3C)C2)n1 (stereo not drawn) | 1.74%
C[C@@H]1CN(CC(=O)NCc2ccccn2)C[C@]1(C)O | 19.8%
Cc1cc(NCc2ccccc2)nc2[nH]nc(N)c12 | -0.232%
Cn1nc(CNC(=O)c2ccc(OC(F)(F)F)cc2)c2c1CCOC2 | -6.42%

Structure (SMILES) | INHIBITION
CC(C)n1ccnc1CN1C(=O)OC[C@@H]1c1ccccc1 | 42.6%
COCCCNC(=O)N1CCN(C(=O)c2nsc3ccc(C)cc23)CC1 | 15.1%
Cc1cnn(CC(C)NCc2nc(-c3ccco3)no2)c1 (stereo not drawn) | 53.5%
O=C(O)c1cncc(Cc2ccc(F)cc2)c1 | -3.02%
CCN(C)c1ncnc2c1CCN(Cc1ccsc1)CC2 | -14.1%
CCN(CC)CC(=O)N1CCCCC1c1nc(C)cs1 (stereo not drawn) | -67.3%
CC(C)C(=O)NS(=O)(=O)c1ccc(C#N)cc1C(F)(F)F | -4.94%
CC(=O)N1CCCN(C(=O)CN(C)c2ccc(Cl)cn2)CC1 | 22.8%
O=C(c1n[nH]c(=O)c2ccccc12)N1CCCCC1c1ccn[nH]1 (stereo not drawn) | 40.9%
CCc1cnc(N)nc1NC(C)c1ccc(C)c(C)c1 (stereo not drawn) | 88.2%
CCOc1cc([C@H]2N[C@@H](c3nc(C)cs3)Cc3ccsc32)ccc1OC | 75%
COc1cc(C2CC(=O)Nc3c2c(=O)[nH]n3C2CCCC2)ccc1O (stereo not drawn) | 27.4%
CC(C)(C)c1nc(CN(Cc2cccs2)C2CCS(=O)(=O)C2)no1 (stereo not drawn) | 34.7%
COc1c(C2CCCN2C(=O)c2c(C)noc2C)c(C)nn1C (stereo not drawn) | 19.4%
CN1CC(C(=O)NCCc2ccc3c(c2)OCO3)CC1=O (stereo not drawn) | 20%
O=C(C1CCCC1)N1CC2(CCN(C3COC3)C2)Cc2ccccc21 (stereo not drawn) | 10.1%
O=C1COC2(CCN(Cc3cccs3)CC2)CN1c1ccccc1 | 26.8%
CS(=O)(=O)NCC1CCCN(C(=O)Nc2ccccc2Cl)C1 (stereo not drawn) | 9.48%
O=C1NCCN2CCN(Cc3ccc(Cl)c(Cl)c3)CC12 (stereo not drawn) | 52.2%
Cc1ncccc1CNC1CCCN(Cc2noc(C3CC3)n2)C1 (stereo not drawn) | 46.2%
COc1ccc(C)cc1Nc1nc2c(C)nn(C)c2c(=O)n1C | -2.13%
CN(Cc1cnn(C)c1)C(=O)NCCc1ccc2c(c1)OCO2 | -24.75%
O=C(NCCc1ccncc1)c1cccc(S(=O)(=O)N[C@@H]2CCNC2)c1 | -16.1%

Structure (SMILES) | INHIBITION
Cc1n[nH]c(C)c1S(=O)(=O)N1CCC(Oc2ccccc2F)CC1 | 1.62%
CN1CCCCC1Cc1nc2c(cc1C(N)=O)CCC2 (stereo not drawn) | -107%
C1CCN(CCO[C@@H]2CC[C@H]3[C@H]2OCCN3CC2CCOCC2)C1 | 34.4%
CCN(CC)S(=O)(=O)N1CCCC(c2nccn2Cc2ccncc2)C1 (stereo not drawn) | 70.1%
O=C(CCN1CCCC(CC2CC2)(C(=O)O)C1)NC1CCCC1 (stereo not drawn) | 60.7%
O=C([C@@H]1COC[C@H]2CN(C3CCCC3)C[C@H]21)N1CCCO1 | 35.4%
CC(C)C(NC(=O)Cn1nc2c(cc1=O)CCCC2)C(=O)O (stereo not drawn) | -0.621%
CN(Cc1cccc(O)c1)CC1CCCN(CCc2ccc(Cl)cc2)C1 (stereo not drawn) | 73.5%
COCCC(=O)N1CCCCC1c1ccc(F)cc1 (stereo not drawn) | 48%
O=C1CC2(CCN(Cc3ccsc3)C2)CN1c1ccc2c(c1)OCO2 (stereo not drawn) | 55.5%
Cc1cccc(N2CCCC3(C2)CN(S(=O)(=O)C2CC2)CCO3)c1 (stereo not drawn) | 20.1%
O=C(c1ccccc1)N1CCN(C2CCc3ccc(F)cc32)CC1 (stereo not drawn) | 49.4%
CCOC[C@]12COC[C@H]1CN(Cc1ccc(F)c(F)c1)C2 | 10.4%
CCC(=O)Nc1ccc(C(C)NC(=O)COCCOC)cc1 (stereo not drawn) | -28.4%
O=C(NC[C@H]1OC[C@@H](NC2COC2)[C@@H]1O)c1ccccc1 | 5.58%
OC1CCN(Cc2c(-c3ccco3)[nH]c3ncccc23)CC1 | 32.3%
CCN(CC)S(=O)(=O)c1ccc(CNC(=O)N2CCCCCC2)cc1 | 54.3%
CS(=O)(=O)N1CCC2(COCc3cnc(-c4ccccc4)nc32)C1 (stereo not drawn) | -69.9%
Cc1nccn1CCN1C(=O)CC2(CCCC2)CC1=O | 56%
COCC1CN(C(=O)c2cccs2)Cc2nccn2C1 (stereo not drawn) | 67.5%
CCn1c(C)nnc1SCCNc1nc(C)nc2c1cnn2C | 26.7%
O=C(NCc1ccco1)N1CCCCC1c1nc(C2CC2)no1 (stereo not drawn) | 16%
